GDH-TPI counter-1: inhibits GDH-TPI coupling enzymes, artifact for Mtb FBA screen; GDH-TPI coupled enzyme counterscreen, NADH absorbance; inhibition, % at 4.8 µM; 1.2% of 360,000 active;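 further: 0% = DMSO wells and 100% = wells lacking the enzyme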
MazF activator: MazEF (E. coli) toxin RNase activation | FAM/BHQ RNA-DNA oligo cleavage fluorescence, 5 h | 0.32% of 350,000 active | P0AE70 | activation, % at 20 µM; in the data active means activation above about 50%
Target sequence (P0AE70 whole entry, looked up): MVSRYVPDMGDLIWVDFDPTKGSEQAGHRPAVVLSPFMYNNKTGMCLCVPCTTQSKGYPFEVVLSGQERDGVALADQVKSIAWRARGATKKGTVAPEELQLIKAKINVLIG
Mtb betalactam: beta-lactam sensitization of Mtb H37Rv. M. tuberculosis H37Rv growth with meropenem, percent inhibition. inhibition, % at 25 µM. 0.27% of 330,000 active. AID 434955; call rule not given here;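 further: growth measured after seven days incubation then overnight dye step; 0% = bacteria only wells and 100% = bacteria with antibiotic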
CCHF vOTU inh: CCHFV vOTU protease inhibition; AID 651958; 0.55% of 370,000 active; Pep-AMC fluorescence; inhibition, % at 11.5 µM; further: 0% = vehicle wells with enzyme and 100% = no enzyme wells
FBA Mtb inh: inhibitors of M. tuberculosis fructose-bisphosphate aldolase | AID 588726 | inhibition, % at 1 µM | 2.3% of 360,000 active | purified M. tuberculosis FBA, fluorescence read-out | P9WQA3; in the data active means inhibition above about 27%;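 further: 0% = vehicle and 100% = reference inhibitor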
Target sequence (P9WQA3 whole entry, looked up): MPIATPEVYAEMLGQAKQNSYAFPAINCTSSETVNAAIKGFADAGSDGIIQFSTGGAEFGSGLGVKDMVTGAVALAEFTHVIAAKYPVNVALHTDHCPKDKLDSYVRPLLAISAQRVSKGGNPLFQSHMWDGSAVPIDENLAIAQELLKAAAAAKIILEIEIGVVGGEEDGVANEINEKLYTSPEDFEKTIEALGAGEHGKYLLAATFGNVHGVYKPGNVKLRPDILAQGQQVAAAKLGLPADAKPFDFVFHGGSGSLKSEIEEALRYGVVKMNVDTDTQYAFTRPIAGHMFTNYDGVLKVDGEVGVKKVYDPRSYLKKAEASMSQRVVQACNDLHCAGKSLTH
Mtb FBA inh conf: Mtb FBA inhibition, confirmed. purified M. tuberculosis FBA, fluorescence read-out. 78% of 5,600 active. shares compounds with FBA Mtb inh. inhibition, % at 1 µM; in the data active means inhibition above about 27%;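 further: 0% = vehicle wells and 100% = reference inhibitor wells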
GDH-TPI counter-2: counter-screen for M. tuberculosis FBA inhibitors: GDH-TPI coupled enzyme inhibition; shares compounds with FBA Mtb inh; GDH-TPI coupled enzyme counterscreen, fluorescence; inhibition, % at 1 µM; 81% of 5,600 active; in the data active means inhibition above about 10%
* marks the source's active call; other numbers are inactive results. Shown are actives, neighbours in structure and some others; about 4% of the full set was active somewhere. Unless noted, no stated cut-off is given here; in the data, active means inhibition above about 30%; inactive means the rest.

COc1ccccc1N1CCN(C(=O)c2ccc3c(c2)nc(C)n3-c2cc(OC)c(OC)c(OC)c2)CC1 was read as CCHF vOTU inh -1.5.
COCCCNC(=O)COC(=O)c1ccc(-c2nc3ccccc3s2)s1 was read as GDH-TPI counter-1 23.7, MazF activator 1.7, Mtb betalactam 98.0, CCHF vOTU inh -71.5, FBA Mtb inh 79.4*, Mtb FBA inh conf 94.5* and GDH-TPI counter-2 70.2*.
Cc1ccc(C=Nc2ccccc2C(=O)Nc2ccccc2)cc1 was read as GDH-TPI counter-1 7.1, MazF activator 7.5, Mtb betalactam -0.5, CCHF vOTU inh -54.5, FBA Mtb inh 38.8*, Mtb FBA inh conf 136.2* and GDH-TPI counter-2 102.6*.
Screening O=C1c2cccc3cccc(c23)C(=O)N1CCO returned GDH-TPI counter-1 33.0*, MazF activator -1.5, CCHF vOTU inh -15.2, FBA Mtb inh 51.3*, Mtb FBA inh conf 158.2* and GDH-TPI counter-2 162.4*.
For Cc1cccc(NC(=O)CSc2nnc(SCc3ccc(Cl)cc3)s2)c1 the results were CCHF vOTU inh 0.6.
`C[C@H]1COc2cc(Br)ccc2S(=O)(=O)N1Cc1cn(CC2CCCCC2)nn1` gave CCHF vOTU inh -0.6.
COc1ccc(CCN2C(=O)C(Oc3ccccc3C)C2c2ccc3c(c2)OCO3)cc1 (stereo not given) was read as GDH-TPI counter-1 8.7, MazF activator -0.4, Mtb betalactam -5.1, CCHF vOTU inh 6.6 and FBA Mtb inh 1.6.
Screening Cc1cc(Br)cn2c(Cc3cccc(F)c3)c(-c3ccco3)nc12 returned CCHF vOTU inh 3.1.
O=C(O)c1cc(-c2c[nH]c3ccccc23)nc2cc3ccccc3cc12 was read as GDH-TPI counter-1 16.9, Mtb betalactam 25.2, CCHF vOTU inh -2.3, FBA Mtb inh 55.2*, Mtb FBA inh conf 75.5* and GDH-TPI counter-2 75.0*.
`Cc1cccc(Cn2cc(COC(=O)Nc3ccc(F)cc3)nn2)c1` gave CCHF vOTU inh 11.1.
Screening Cc1nc2c(-c3ccc(F)cc3)c(C)[nH]n2c(=O)c1Cl returned GDH-TPI counter-1 23.9, MazF activator -30.1, Mtb betalactam 91.2, CCHF vOTU inh -1.0, FBA Mtb inh 42.1*, Mtb FBA inh conf 26.5 and GDH-TPI counter-2 20.6*.
For COC(=O)CSc1nnc(-c2ccc(NS(=O)(=O)c3ccc(Cl)s3)cc2)o1 the results were CCHF vOTU inh 3.1.
COc1ccc(CCNC(=O)c2cc(C3CC3)nc3c2cnn3C(C)C)cc1OC was read as GDH-TPI counter-1 8.0, MazF activator -3.2, Mtb betalactam -7.5, CCHF vOTU inh -2.2 and FBA Mtb inh 4.8.
For Cc1nnc(NC(=O)COc2ccc3c(C)cc(=O)oc3c2)s1 the results were GDH-TPI counter-1 9.8, MazF activator 0.2, Mtb betalactam -8.1, CCHF vOTU inh -23.7, FBA Mtb inh 40.2*, Mtb FBA inh conf 191.6* and GDH-TPI counter-2 144.4*.
For CCC1CCCCN1Cc1c(O)ccc2c(=O)c(-c3ccccc3OC)coc12 (stereo not given) the results were GDH-TPI counter-1 8.4, MazF activator -1.4, Mtb betalactam -1.5, CCHF vOTU inh -118.2, FBA Mtb inh 83.4*, Mtb FBA inh conf 42.6* and GDH-TPI counter-2 30.8*.
For CCNC(=S)Nc1cc2oc3ccccc3c2cc1OC the results were GDH-TPI counter-1 6.8, MazF activator 3.1, Mtb betalactam 84.3, CCHF vOTU inh -6.5, FBA Mtb inh 31.3*, Mtb FBA inh conf 4.2 and GDH-TPI counter-2 4.8.
For CC(=O)Nc1ccc2nc(-c3ccccc3)cn2c1 the results were GDH-TPI counter-1 13.6, MazF activator 5.7, Mtb betalactam -9.3, CCHF vOTU inh -15.2, FBA Mtb inh 38.2*, Mtb FBA inh conf active and GDH-TPI counter-2 183.9*.
For COc1ccc(S(=O)Cc2ccc(C(=O)NCc3cccc(OC)c3)o2)cc1 (stereo not given) the results were GDH-TPI counter-1 -4.3, MazF activator 10.7, Mtb betalactam -4.2, CCHF vOTU inh 9.8, FBA Mtb inh 28.6*, Mtb FBA inh conf 57.7* and GDH-TPI counter-2 42.0*.
For CCOC(=O)N1CCC(Nc2nc3ccccc3n3nnnc23)CC1 the results were GDH-TPI counter-1 16.2, MazF activator -24.3, Mtb betalactam -14.5, CCHF vOTU inh -8.4, FBA Mtb inh 35.3*, Mtb FBA inh conf 47.0* and GDH-TPI counter-2 40.3*.
CN(C)C(=O)c1cccc(-c2cccc3nccn23)c1 was read as GDH-TPI counter-1 6.7, CCHF vOTU inh -1.9, FBA Mtb inh 40.8*, Mtb FBA inh conf 87.8* and GDH-TPI counter-2 58.5*.
`Cc1ccc(-c2csc3nc4ccc(C(=O)NCCO)cc4c(=O)n23)cc1` gave GDH-TPI counter-1 5.1, MazF activator 14.5, Mtb betalactam 7.2, CCHF vOTU inh -44.0, FBA Mtb inh 30.8*, Mtb FBA inh conf active and GDH-TPI counter-2 active.
For CC1(C)CC(N2CCCC2)=CC(=[N+]2CCCC2)C1 the results were GDH-TPI counter-1 27.9, MazF activator 1.2, Mtb betalactam 2.7, CCHF vOTU inh 15.2 and FBA Mtb inh -1.3.
Screening COc1ccc(S(=O)(=O)NCC(=O)NCCc2ccc(OC)c(OC)c2)cc1 returned GDH-TPI counter-1 -3.5, MazF activator 0.9, Mtb betalactam -10.1, CCHF vOTU inh 4.1 and FBA Mtb inh 1.0.
`Cc1cc2nc(-c3ccc(SCc4ccc(C(=O)O)cc4)nc3)[nH]c2cc1C` gave GDH-TPI counter-1 26.6, MazF activator -9.4, Mtb betalactam -2.1, CCHF vOTU inh -4.4, FBA Mtb inh 58.4*, Mtb FBA inh conf -2.0 and GDH-TPI counter-2 -5.2.
Screening Cc1cc(=O)oc2cc(OCC(=O)OCC(=O)Nc3ccccc3F)ccc12 returned GDH-TPI counter-1 8.7, MazF activator -15.8, Mtb betalactam -6.1, CCHF vOTU inh -34.0, FBA Mtb inh 54.0*, Mtb FBA inh conf 169.4* and GDH-TPI counter-2 146.7*.
For COC(=O)[C@]12C[C@H](CC(=O)N3CCCC3)C(=O)N(Cc3ccc4c(c3)OCO4)C1=C[C@H](C(C)C)O[C@@H]2C1CC1 the results were CCHF vOTU inh 4.5.
For CN(C)c1ccc(C=c2c3ccccc3n3c2c2ccccc2[n+]3C)cc1 the results were GDH-TPI counter-1 24.3, MazF activator -6.0, CCHF vOTU inh 0.4 and FBA Mtb inh -0.6.
For CCOc1ccc(-c2nnc(-c3ccccc3)o2)cc1 the results were GDH-TPI counter-1 3.8, MazF activator -1.6, Mtb betalactam 98.9, CCHF vOTU inh -2.2, FBA Mtb inh 90.9*, Mtb FBA inh conf 88.4* and GDH-TPI counter-2 73.5*.

Source: PubChem (several laboratories)
